Assay results reported in PubChem BioAssay (NCATS).
Results filed as inconclusive are left out. Calls of active or inactive are those of the source. Unless noted, calls follow the shape of the dose curve; as a rule, active = well fitted curve in the direction sought with a large enough effect; inconclusive = small, poorly fitted or top-dose-only effect, or another doubt; inactive = no such curve, though single readings can be large; an effect the other way counts as inactive or inconclusive.

Key:
[1] = target: Lysosomal acid glucosylceramidase (Homo sapiens) (UniProt P04062); experiment: Glucocerebrosidase-p2 (AID 348; in the data active = potency below about 10 µM; also: potency is read from the fitted curve at half-maximal effect); conditions: purified GBA, blue fluorogenic substrate, 40 min
Lysosomal acid glucosylceramidase (Homo sapiens), sequence (P04062 whole entry, looked up): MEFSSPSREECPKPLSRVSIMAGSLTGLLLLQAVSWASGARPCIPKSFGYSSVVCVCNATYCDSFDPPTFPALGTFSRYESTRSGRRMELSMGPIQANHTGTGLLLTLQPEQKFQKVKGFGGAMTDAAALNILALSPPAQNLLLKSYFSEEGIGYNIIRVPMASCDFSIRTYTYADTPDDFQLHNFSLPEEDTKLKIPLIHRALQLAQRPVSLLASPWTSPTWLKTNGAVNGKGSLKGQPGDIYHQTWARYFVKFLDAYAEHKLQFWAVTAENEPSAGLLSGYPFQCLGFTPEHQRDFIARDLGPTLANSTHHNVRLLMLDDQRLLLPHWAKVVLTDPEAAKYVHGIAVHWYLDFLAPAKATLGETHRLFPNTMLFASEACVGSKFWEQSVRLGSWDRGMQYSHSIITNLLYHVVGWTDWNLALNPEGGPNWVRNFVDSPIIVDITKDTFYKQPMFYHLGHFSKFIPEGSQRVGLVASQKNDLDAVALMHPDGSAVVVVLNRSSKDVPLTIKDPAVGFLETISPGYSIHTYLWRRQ
How it was run: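 Normal human glucocerebrosidase (0.2 nM) with blue fluorogenic substrate (80 uM final) in citrate/phosphate pH 5.9 with 10mM sodium taurocholate, 0.01% tween-20; 40 min RT, NaOH/glycine stop; fluorescence Ex 365/Em 440; AC50 from a titration from 0.6 nM upwards.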

[2] = AP1 Signaling Pathway (AID 357; active = well fitted curve in either direction with a large enough effect, not every such curve was filed as active;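 also: ME-180 reporter cells stimulated with EGF at its EC50 level; % is scaled to controls: 0 for no effect and ±100 for the full control effect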); conditions: ME-180 AP-1-bla reporter, EGF-induced, beta-lactamase ratio, 5 h; at 7.69 µM (top of the series) unless noted
How it was run: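 AP-1-bla ME-180 cells, Opti-MEM + 0.5% dialyzed FBS, plated overnight 37 °C. Cpd titration + EC50 EGF, 5 h 37 °C. CCF4 2.5 h RT; ex 405, em 460/530 ratio → %activity, AC50.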

[3] = target: Cytochrome P450 1A2 (Homo sapiens) (UniProt P05177); experiment: p450-cyp1a2 (AID 410; calls by dose curve; also: potency is read from the fitted curve at half-maximal effect); conditions: recombinant CYP1A2, luciferin-ME demethylation, luminescence; series mostly up to 57 µM
Cytochrome P450 1A2 (Homo sapiens), sequence (P05177 whole entry, looked up): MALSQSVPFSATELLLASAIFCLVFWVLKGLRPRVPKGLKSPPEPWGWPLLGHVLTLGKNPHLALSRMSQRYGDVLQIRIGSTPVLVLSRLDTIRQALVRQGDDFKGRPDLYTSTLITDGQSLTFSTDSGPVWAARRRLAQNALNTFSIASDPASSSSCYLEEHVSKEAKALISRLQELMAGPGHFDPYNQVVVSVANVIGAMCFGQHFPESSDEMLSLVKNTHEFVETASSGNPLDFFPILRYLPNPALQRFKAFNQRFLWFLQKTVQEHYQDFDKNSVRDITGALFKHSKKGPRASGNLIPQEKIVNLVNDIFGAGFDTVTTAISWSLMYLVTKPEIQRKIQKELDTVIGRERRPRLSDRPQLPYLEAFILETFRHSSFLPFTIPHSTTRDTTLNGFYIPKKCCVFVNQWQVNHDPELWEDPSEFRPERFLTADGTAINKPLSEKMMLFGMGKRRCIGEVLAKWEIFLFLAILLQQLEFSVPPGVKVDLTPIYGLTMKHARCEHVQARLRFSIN
How it was run: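 Read-out is luminescence from luciferin produced by CYP1A2 demethylation of Luciferin-ME (100uM, at Km). Detection reagent stopped the 60 min NADPH-dependent reaction; signals were normalized to 57 uM furafylline.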

[4] = NFAT Signaling Pathway (AID 444; active = well fitted curve in either direction with a large enough effect, not every such curve was filed as active;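 also: carbachol stimulus at about its EC50 of 1 µM final; % is scaled to controls: 0 for no effect and ±100 for the full control effect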); conditions: Jurkat NFAT-bla M1, carbachol, beta-lactamase ratio, 5 h; at 7.69 µM (top of the series) unless noted
How it was run: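 Jurkat cells with NFAT-driven β-lactamase reporter and co-expressed M1 receptor, stimulated with carbachol (final 1 uM, ~EC50), compound titration, 5 h at 37 °C. CCF4 loaded 1 h at RT; 460/530 nm ratio gave %activity and AC50.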

[5] = target: Glucocorticoid receptor (Homo sapiens) (UniProt P04150); experiment: GR-GFP Redistribution (AID 450;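 active = compounds whose dose series gives a full or clear partial fitted curve of increased nuclear translocation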; also: potency is read from the fitted curve at half-maximal effect); conditions: U2OS GR-GFP nuclear translocation, laser cytometry, 2 h
Glucocorticoid receptor (Homo sapiens), sequence (P04150 whole entry, looked up, the tested form may be a part): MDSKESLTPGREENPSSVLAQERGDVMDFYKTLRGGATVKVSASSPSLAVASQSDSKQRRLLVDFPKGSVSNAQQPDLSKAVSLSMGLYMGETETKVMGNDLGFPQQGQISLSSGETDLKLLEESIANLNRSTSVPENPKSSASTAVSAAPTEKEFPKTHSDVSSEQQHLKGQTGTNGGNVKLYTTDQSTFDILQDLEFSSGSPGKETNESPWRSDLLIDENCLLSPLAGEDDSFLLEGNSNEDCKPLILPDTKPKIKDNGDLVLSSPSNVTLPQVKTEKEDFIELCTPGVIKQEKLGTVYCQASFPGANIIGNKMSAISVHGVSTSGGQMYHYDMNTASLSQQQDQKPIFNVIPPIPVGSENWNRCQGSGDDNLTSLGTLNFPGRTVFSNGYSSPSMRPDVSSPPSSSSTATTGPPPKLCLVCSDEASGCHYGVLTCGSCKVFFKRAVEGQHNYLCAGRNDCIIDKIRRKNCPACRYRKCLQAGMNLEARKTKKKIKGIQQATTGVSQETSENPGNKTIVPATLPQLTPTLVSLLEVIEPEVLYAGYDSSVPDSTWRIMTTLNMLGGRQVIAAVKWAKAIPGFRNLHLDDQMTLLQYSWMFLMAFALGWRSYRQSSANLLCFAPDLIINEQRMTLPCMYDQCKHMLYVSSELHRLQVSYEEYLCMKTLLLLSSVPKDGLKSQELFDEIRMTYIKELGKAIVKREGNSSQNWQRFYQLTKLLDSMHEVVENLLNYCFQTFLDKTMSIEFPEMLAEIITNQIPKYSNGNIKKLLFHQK

[6] = target: Glucocorticoid receptor (Homo sapiens) (UniProt P04150); experiment: GR-EFC Redistribution (AID 451; calls by dose curve; also: potency is read from the fitted curve at half-maximal effect); conditions: CHO-K1 GR-EFC translocation, beta-gal luminescence, 2 h
How it was run: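 CHO-K1 cells expressing nuclear EA and GR-ED fragments of b-gal; compounds titrated up to 46 uM final, 2 h at 37 C. GR nuclear translocation read as complemented b-gal luminescence after 1 h RT detection.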

[7] = target: Mitogen-activated protein kinase 10 (Mus musculus) (UniProt Q61831); experiment: JNK3 AlphaScreen Assay (AID 530; active = well fitted curve in either direction with a large enough effect, not every such curve was filed as active;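 also: kinase came from lysate of stimulated human HepG2 cells; signal reports phosphorylation of biotinylated GST-cJun 1-79 at Ser73 with 10 µM ATP; % is scaled to controls: 0 for no effect and ±100 for the full control effect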); conditions: JNK3 lysate, c-Jun phosphorylation; series mostly up to 57.1 µM
How it was run: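 HepG2 lysate (IL-1b/TNFa pre-activated) + biotin-GST-cJun 1-79 + anti-pSer73 cJun; cpd titration, 15 min RT; ATP 10 uM start; Tris pH 7.6, MgCl2, DTT, vanadate; beads in EDTA buffer; AlphaScreen.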

[8] = target: Cytochrome P450 3A4 (Homo sapiens) (UniProt P08684); experiment: qHTS Assay for Activators of Cytochrome P450 3A4 (AID 885); conditions: recombinant CYP3A4, Luciferin-PPXE luminescence, 60 min; series mostly up to 57.1 µM; also: nearly all actives have a fitted effect of over 65% in size
Cytochrome P450 3A4 (Homo sapiens), sequence (P08684 whole entry, looked up): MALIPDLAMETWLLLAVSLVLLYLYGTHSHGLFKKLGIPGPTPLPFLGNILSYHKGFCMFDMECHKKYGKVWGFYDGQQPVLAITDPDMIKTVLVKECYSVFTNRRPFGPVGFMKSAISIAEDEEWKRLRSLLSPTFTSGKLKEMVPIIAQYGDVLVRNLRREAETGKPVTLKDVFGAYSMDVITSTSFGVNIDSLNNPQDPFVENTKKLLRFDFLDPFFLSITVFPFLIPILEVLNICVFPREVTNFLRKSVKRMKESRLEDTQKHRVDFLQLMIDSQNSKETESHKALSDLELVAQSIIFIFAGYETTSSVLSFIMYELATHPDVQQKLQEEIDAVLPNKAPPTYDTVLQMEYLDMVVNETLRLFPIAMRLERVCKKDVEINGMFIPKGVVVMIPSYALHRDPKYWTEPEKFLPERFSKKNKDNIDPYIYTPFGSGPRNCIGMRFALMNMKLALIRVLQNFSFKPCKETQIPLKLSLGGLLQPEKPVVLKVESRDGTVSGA
How it was run: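 CYP3A4 activity: Luciferin-PPXE O-dealkylation, 25uM substrate, 200mM KPO4, RT throughout. Read-out is luciferase luminescence; higher values reflect activation.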

[9] = target: Dual specificity protein kinase CLK4 (Homo sapiens) (UniProt Q9HAZ1); experiment: qHTS Assay for Inhibitors of CDC-like Kinase 4 (Kinase-Glo Assay) (AID 1770); conditions: recombinant Clk4, Kinase-Glo ATP depletion luminescence; series mostly up to 66.7 µM; also: potency is read from the fitted curve at half-maximal effect; nearly all actives have a fitted effect of over 65% in size
Dual specificity protein kinase CLK4 (Homo sapiens), sequence (Q9HAZ1 whole entry, looked up): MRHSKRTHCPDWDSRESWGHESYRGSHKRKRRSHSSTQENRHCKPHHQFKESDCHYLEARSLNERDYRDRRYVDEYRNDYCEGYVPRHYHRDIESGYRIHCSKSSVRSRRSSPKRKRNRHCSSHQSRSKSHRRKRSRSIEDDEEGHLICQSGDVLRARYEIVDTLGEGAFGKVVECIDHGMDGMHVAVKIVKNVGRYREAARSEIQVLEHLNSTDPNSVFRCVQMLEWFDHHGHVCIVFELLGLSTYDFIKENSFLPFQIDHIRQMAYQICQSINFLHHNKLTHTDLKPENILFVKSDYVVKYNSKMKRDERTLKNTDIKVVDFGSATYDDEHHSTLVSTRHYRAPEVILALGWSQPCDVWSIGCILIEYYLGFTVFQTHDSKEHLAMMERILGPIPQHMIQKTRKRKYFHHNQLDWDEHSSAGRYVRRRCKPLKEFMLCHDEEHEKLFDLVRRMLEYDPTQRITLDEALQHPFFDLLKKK
How it was run: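 Substrate mix (RS peptide 100 uM, ATP 1 uM) dispensed, compound pinned in, then Clk4 added to 25 nM final. Incubated 4.5 h at RT; Kinase-Glo reagent added, luminescence read after 5 min.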

[10] = target: Dual specificity protein kinase CLK4 (Homo sapiens) (UniProt Q9HAZ1); experiment: qHTS Assay for Inhibitors of CDC-like Kinase 4 (ADP-Glo Assay) (AID 1771); conditions: recombinant CLK4, ADP-Glo luminescence; series mostly up to 80 µM; also: potency is read from the fitted curve at half-maximal effect; nearly all actives have a fitted effect of over 70% in size
How it was run: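 In this ADP-Glo format, 1 uM ATP and 100 uM RS peptide served as substrates for 25 nM Clk4 in Mg2+/EGTA/DTT/Triton buffer; reactions ran 1 hr at room temperature before luminescent ADP quantification.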

[11] = target: Dual specificity protein kinase CLK4 (Homo sapiens) (UniProt Q9HAZ1); experiment: qHTS Assay for Inhibitors of CDC-like Kinase 4 (ADP-FP Assay) (AID 1795); conditions: Transcreener ADP fluorescence polarization; series mostly up to 50 µM; also: potency is read from the fitted curve at half-maximal effect; nearly all actives have a fitted effect of over 60% in size
How it was run: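 Clk4 6.25 nM; RS peptide 100 uM; ATP 1 uM; 25 mM Tris pH 7.5, 10 mM MgCl2; 1 h reaction. ADP detected via antibody/orange tracer FP displacement; TG003 positive control.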

[12] = target: Ubiquitin carboxyl-terminal hydrolase 1 (Homo sapiens) (UniProt O94782); experiment: Inhibitors of USP1/UAF1: Pilot qHTS (AID 504865); conditions: purified USP1/UAF1, Ub-rhodamine cleavage fluorescence; series mostly up to 54.9 µM;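 also: rhodamine fluorescence freed from ubiquitin-rhodamine substrate followed over time; top concentration of the series differs between compounds; % is scaled to controls: 0 for no effect and ±100 for the full control effect; nearly all actives have a fitted effect of over 35% in size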
How it was run: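 In 50mM HEPES pH 7.8 containing 0.5mM EDTA, 1mM TCEP, 0.1 mg/ml BSA and 0.01% Tween-20, 1nM USP1/UAF1 is exposed to compound for 15 min, then Ub-Rho (150nM final) is added and fluorescence is read over time.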

[13] = Primary qHTS for small molecule stabilizers of the endoplasmic reticulum resident proteome: Secreted ER Calcium Modulated Protein (SERCaMP) assay (AID 1508630); conditions: SH-SY5Y GLuc-SERCaMP (Gaussia luciferase released on ER calcium loss) secretion, thapsigargin, luminescence; series mostly up to 38.4 µM; also: % is scaled to controls: 0 for no effect and ±100 for the full control effect
How it was run: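 The SH-SY5Y reporter protocol was run at 3 concentrations up to 38.3 uM (primary) or 11 concentrations (follow-up): 16 h compound, 100 nM thapsigargin for 4 h, then extracellular luciferase luminescence.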

[14] = target: Rap guanine nucleotide exchange factor 3 (Homo sapiens) (UniProt O95398); experiment: Confirmatory qHTS for antagonist of cAMP-regulated guanine nucleotide exchange factor 3 (EPAC1) (AID 1645880); conditions: EPAC1 Rap1B-BODIPY-GDP exchange, fluorescence; series mostly up to 115 µM;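 also: plate controls were DMSO only for no effect and full effect of the ATA control for full effect; nearly all actives have a fitted effect of over 55% in size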
Rap guanine nucleotide exchange factor 3 (Homo sapiens), sequence (O95398 whole entry, looked up): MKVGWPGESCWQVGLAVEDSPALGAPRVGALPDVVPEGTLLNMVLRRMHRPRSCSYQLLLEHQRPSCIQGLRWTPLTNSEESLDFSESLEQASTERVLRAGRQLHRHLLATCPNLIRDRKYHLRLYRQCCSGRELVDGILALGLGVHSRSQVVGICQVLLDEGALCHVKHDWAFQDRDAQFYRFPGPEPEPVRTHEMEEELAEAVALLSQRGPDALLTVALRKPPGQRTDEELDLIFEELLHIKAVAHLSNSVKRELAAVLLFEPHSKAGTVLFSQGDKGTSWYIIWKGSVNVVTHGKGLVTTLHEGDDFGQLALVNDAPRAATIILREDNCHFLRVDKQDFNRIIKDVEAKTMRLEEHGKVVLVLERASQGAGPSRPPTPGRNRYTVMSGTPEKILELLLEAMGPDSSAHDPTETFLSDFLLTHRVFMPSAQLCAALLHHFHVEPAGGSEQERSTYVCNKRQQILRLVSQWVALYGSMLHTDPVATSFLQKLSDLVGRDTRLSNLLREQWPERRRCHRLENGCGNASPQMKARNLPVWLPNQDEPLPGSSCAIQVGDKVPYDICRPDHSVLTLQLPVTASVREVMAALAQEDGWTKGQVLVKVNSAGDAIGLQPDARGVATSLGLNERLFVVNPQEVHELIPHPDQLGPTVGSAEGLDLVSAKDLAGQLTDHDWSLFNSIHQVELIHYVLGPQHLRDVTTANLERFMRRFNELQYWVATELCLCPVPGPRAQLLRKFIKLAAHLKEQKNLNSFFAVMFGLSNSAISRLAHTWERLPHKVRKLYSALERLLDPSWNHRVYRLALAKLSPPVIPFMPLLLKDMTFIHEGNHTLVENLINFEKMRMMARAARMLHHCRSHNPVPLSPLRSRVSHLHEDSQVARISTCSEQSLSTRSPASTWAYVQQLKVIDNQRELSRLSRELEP
How it was run: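 Released BODIPY-GDP fluoresces less than Rap1-bound BODIPY-GDP; the signal is followed at 480/540 nm at 5-min intervals over 30 min, after 5 min at room temperature. Reactions contain 100 nM EPAC1, 250 nM RAP1B-BODIPY-GDP and 50 uM GDP; results are normalized to ATA and DMSO.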

[15] = target: Rap guanine nucleotide exchange factor 3 (Homo sapiens) (UniProt O95398); experiment: Confirmatory qHTS for agonist of cAMP-regulated guanine nucleotide exchange factor 3 (EPAC1) (AID 1645881); conditions: EPAC1 Rap1B BODIPY-GDP exchange fluorescence, 100% = cAMP control response; series mostly up to 154 µM;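 also: EPAC1 catalysed release of BODIPY-GDP from Rap1B seen as fluorescence loss; nearly all actives have a fitted effect of over 75% in size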
[16] = target: Rap guanine nucleotide exchange factor 4 (Homo sapiens) (UniProt Q8WZA2); experiment: Confirmatory qHTS for agonist of cAMP-regulated guanine nucleotide exchange factor 4 (EPAC2) (AID 1645884); conditions: EPAC2 GEF activity, Rap1B-BODIPY-GDP fluorescence, percent relative to cAMP agonist control; series mostly up to 154 µM;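 also: nucleotide exchange releases bodipy-GDP from Rap1 and this lowers its fluorescence; % is scaled to controls: 0 for no effect and ±100 for the full control effect; nearly all actives have a fitted effect of over 65% in size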
Rap guanine nucleotide exchange factor 4 (Homo sapiens), sequence (Q8WZA2 whole entry, looked up): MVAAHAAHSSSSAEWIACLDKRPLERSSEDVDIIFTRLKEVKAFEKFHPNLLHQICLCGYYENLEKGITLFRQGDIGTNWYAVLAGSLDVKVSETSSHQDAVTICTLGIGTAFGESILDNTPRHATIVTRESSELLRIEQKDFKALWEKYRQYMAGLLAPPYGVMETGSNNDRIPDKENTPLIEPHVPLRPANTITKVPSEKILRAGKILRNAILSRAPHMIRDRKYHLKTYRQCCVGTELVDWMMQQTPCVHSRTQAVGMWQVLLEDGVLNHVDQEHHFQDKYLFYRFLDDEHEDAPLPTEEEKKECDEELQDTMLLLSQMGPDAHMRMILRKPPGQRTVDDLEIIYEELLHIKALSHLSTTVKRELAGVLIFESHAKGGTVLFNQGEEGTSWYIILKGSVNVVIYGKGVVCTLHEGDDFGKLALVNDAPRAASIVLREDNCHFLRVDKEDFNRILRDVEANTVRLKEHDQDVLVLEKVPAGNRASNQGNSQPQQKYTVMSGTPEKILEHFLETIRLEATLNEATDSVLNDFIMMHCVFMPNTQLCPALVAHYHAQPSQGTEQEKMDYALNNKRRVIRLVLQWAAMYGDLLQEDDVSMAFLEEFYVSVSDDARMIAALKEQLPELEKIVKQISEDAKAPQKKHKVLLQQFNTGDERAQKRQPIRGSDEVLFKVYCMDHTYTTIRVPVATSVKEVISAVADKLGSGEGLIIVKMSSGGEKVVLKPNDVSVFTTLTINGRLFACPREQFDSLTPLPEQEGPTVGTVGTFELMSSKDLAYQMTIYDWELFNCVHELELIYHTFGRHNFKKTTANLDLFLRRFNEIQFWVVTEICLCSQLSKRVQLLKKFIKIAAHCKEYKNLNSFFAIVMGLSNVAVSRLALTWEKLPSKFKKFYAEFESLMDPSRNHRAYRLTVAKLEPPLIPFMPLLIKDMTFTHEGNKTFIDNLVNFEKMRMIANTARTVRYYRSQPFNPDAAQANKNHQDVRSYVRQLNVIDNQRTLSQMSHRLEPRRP

[17] = target: Rap guanine nucleotide exchange factor 4 (Homo sapiens) (UniProt Q8WZA2); experiment: Confirmatory qHTS for antagonist of cAMP-regulated guanine nucleotide exchange factor 4 (EPAC2) (AID 1645885); conditions: EPAC2 Rap1B-BODIPY-GDP exchange fluorescence, biochemical; series mostly up to 114 µM; also: % is scaled to controls: 0 for no effect and ±100 for the full control effect; nearly all actives have a fitted effect of over 25% in size
[18] = target: Cytochrome P450 3A4 (Homo sapiens) (UniProt P08684); experiment: qHTS Assay for Inhibitors and Substrates of Cytochrome P450 3A4 (AID 884); conditions: recombinant CYP3A4, Luciferin-PPXE luminescence; series mostly up to 57.1 µM; also: potency is read from the fitted curve at half-maximal effect; nearly all actives have a fitted effect of over 50% in size
How it was run: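 Luminescent readout of luciferin produced by CYP3A4 (20 nM) dealkylation of Luciferin-PPXE, 25 uM (its KM). NADPH-driven reaction ran 60 min at RT after 10 min compound preincubation; data scaled to 57 uM ketoconazole as 100% inhibition.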

[19] = Primary qHTS for inhibitors of nuclear receptor binding SET domain protein 2 (NSD2) in an isogenic RCH-ACV NSD2 p.E1099K mutant (9B) (AID 1645876); conditions: RCH-ACV NSD2 E1099K (9B) viability, CellTiter-Glo, 72 h; series mostly up to 44.9 µM; also: potency is read from the fitted curve at half-maximal effect; nearly all actives have a fitted effect of over 70% in size
[20] = Primary qHTS for inhibitors of nuclear receptor binding SET domain protein 2 (NSD2) in an RCH-ACV wild type WT cells (2C) (AID 1645877); conditions: RCH-ACV (leukaemia line) NSD2 WT (2C) viability, CellTiter-Glo, 72 h; series mostly up to 44.9 µM; also: potency is read from the fitted curve at half-maximal effect; nearly all actives have a fitted effect of over 70% in size
[21] = target: Glutathione peroxidase 1 (Homo sapiens) (UniProt P07203); experiment: Primary qHTS Assay for Inhibitors of Recombinant Selenoprotein Glutathione Peroxidase 1 (GPX1) (AID 1845191); conditions: recombinant GPX1, GR-coupled NADPH fluorescence, 15 min; series mostly up to 48.8 µM; also: nearly all actives have a fitted effect of over 65% in size
Glutathione peroxidase 1 (Homo sapiens), sequence (P07203 whole entry, looked up): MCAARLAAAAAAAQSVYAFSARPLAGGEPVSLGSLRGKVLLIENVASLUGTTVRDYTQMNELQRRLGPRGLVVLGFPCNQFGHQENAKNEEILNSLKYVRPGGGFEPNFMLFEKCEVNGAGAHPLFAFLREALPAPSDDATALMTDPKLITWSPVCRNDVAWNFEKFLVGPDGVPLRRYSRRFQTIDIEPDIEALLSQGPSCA
How it was run: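 GR-coupled readout: NADPH consumption tracked by fluorescence, ex 340/em 450 nm, at t=0 and after 15 min at RT. Final mix 10 nM GPX1, 1 mM GSH, 0.5 mM CHP, 0.5 mM NADPH, 100 nM GR, 0.01% BSA, following 30 min enzyme–compound preincubation.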

[22] = target: Phospholipid hydroperoxide glutathione peroxidase GPX4 (Homo sapiens) (UniProt P36969); experiment: Primary qHTS Assay for Inhibitors of Recombinant Selenoprotein Glutathione Peroxidase 4 (GPX4) (AID 1845192); conditions: recombinant GPX4, GR-coupled NADPH fluorescence, 15 min; series mostly up to 50 µM; also: nearly all actives have a fitted effect of over 65% in size
How it was run: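 Steps: GPX4 plus compound, 30 min RT; add GR/GSH/NADPH master mix; start with cumene hydroperoxide; read 340/450 nm fluorescence at 0 and 15 min. Finals were 200 nM GPX4, 1 mM GSH, 0.5 mM CHP, 0.5 mM NADPH, 100 nM GR.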

[23] = qHTS drug screen for cell cycle checkpoint inhibitors in PARPi-resistant BRCA-mutant ovarian cancer cell lines. (AID 1963452; calls by dose curve; also: potency is read from the fitted curve at half-maximal effect); conditions: PEO1/OlaR viability, CellTiter-Glo luminescence, 96 h; for Z-AUC: stronger effect = lower value
How it was run: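 PEO1, PEO4 and PEO1/OlaR ovarian cancer cells, 600 per well, exposed 96 h at 37C to a dilution series. Viability read by CellTiter-Glo luminescence, normalized to DMSO and empty wells; activity summarized as Z-AUC.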

[24] = Stat Signaling Pathway (AID 446; active = well fitted curve in either direction with a large enough effect, not every such curve was filed as active); conditions: ME-180 (cervical carcinoma) SIE beta-lactamase reporter, IL-6 stimulated, 5 h; at 7.69 µM (top of the series) unless noted
How it was run: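 Compound effects on IL-6-induced STAT reporter activity were measured in ME-180 cells. After overnight culture, cells were co-treated with 40 pM IL-6 for 5 hrs before beta-lactamase substrate loading at room temperature.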

[25] = target: 3',5'-cyclic-AMP phosphodiesterase 4B (Homo sapiens) (UniProt Q07343); experiment: qHTS Assay for Inhibitors of PDE-IV (AID 607; active = well fitted activation curve with a large enough effect in the main read-out, with a control signal flat, not every such curve was filed as active; also: % of control where 0% means no effect); conditions: HEK293 ACTOne CNG channel cells, membrane potential fluorescence; series mostly up to 22.9 µM
How it was run: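 ACTOne HEK293 cells carry a modified cAMP-gated CNG channel and express endogenous PDE4; plated 1000 cells/well, compounds up to 22.9 uM final. Membrane-potential dye fluorescence (ex 535/em 590) was read; parental cells received 10 uM forskolin + 100 uM RO 20-1724.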

[26] = measured here: PEO1 parental Z-AUC

Compound: CN(Cc1ccco1)c1ncnc2ccc(-c3ccoc3)cc12
- Potency [1]: > 11400 nM (inactive)
- activity change, negative = inhibition [2]: -16.7% (inactive)
- Potency [3]: 2510 nM (active)
- activity change, negative = inhibition [4]: -26.3% (inactive)
- Potency [5]: > 46000 nM (inactive)
- Potency [6]: > 46000 nM (inactive)
- outcome [7]: inactive
- Potency [8]: inactive
- Potency [9]: 112 nM (active)
- Potency [10]: 112 nM (active)
- Potency [11]: 50.1 nM (active)
- Potency [12]: inactive
- Potency [13]: inactive
- Potency [14]: inactive
- outcome [15]: inactive
- outcome [16]: inactive
- Potency [17]: inactive

Compound: CCCCNc1nc(C)nc2c1nc(-c1ccccc1)n2C1CCN(Cc2ccccc2)C1 (stereo not given)
- outcome [7]: inactive
- Potency [18]: 7940 nM (active)
- Potency [8]: inactive

Compound: CCS(=O)(=O)Nc1ccc(Oc2ccc(F)cc2F)c(-c2cn(C)c(=O)c3[nH]ccc23)c1
- Potency [19]: 13.2 nM (active)
- Potency [20]: 7.4 nM (active)
- Potency [21]: inactive
- Potency [22]: inactive
- Potency [23]: 38.9 nM (active)
- Z-AUC [23, 26]: -1.41
- Z-AUC ([23]; measured here: PEO4 Z-AUC): -1.58

Compound: COc1nnc2ccc(N3CCC(c4ccc(OCCN5CCN(C)C(=O)[C@H]5C)cc4)CC3)nn12
- Potency [19]: 66.1 nM (active)
- Potency [20]: 52.5 nM (active)
- Potency [23]: 195 nM (active)
- Z-AUC [23, 26]: -1.72
- Z-AUC ([23]; measured here: PEO4 Z-AUC): -1.83

Compound: CN1CCN(c2ccc(Nc3ncc4cc(C#N)c(=O)n(C5CCCC5)c4n3)cc2)CC1
- Potency [19]: 590 nM (active)
- Potency [20]: 525 nM (active)
- Potency [21]: inactive
- Potency [22]: inactive

Compound: COC(=O)N1CCC[C@@]2(CCN(C(=O)Nc3ccccc3)C2)C1
- Potency [1]: > 11400 nM (inactive)
- activity change, negative = inhibition [2]: -3.51% (inactive)
- Potency [3]: 12600 nM (active)
- activity change, negative = inhibition [4]: 8.29% (inactive)
- activity, negative = inhibition [24]: -0.455% (inactive)
- Potency [6]: > 46000 nM (inactive)
- outcome [7]: inactive
- Potency [25]: inactive
- Potency [13]: inactive
